Source: PubChem BioAssay (several laboratories)
BoNT F protease = BoNT/F light chain protease inhibitors, primary screen, biochemical, flow cytometry, MLPCN library; Botulinum neurotoxin type F light chain protease (Clostridium botulinum); Multiplex microsphere protease cleavage assay; inhibition, % at 10 µM; 360,000 tested, 0.22% active; AID 588497, 2011; in the data active means inhibition above about 35%, passing the limit was not always enough; inconclusive means no clear call, values can overlap the other calls; further: plate controls were buffer without enzyme for full effect and enzyme alone for no effect
BoNT-A LC inh2 = BoNT/A light chain protease inhibitors, primary screen, biochemical, flow cytometry, MLPCN library. 360,000 tested, 0.17% active. AID 588499, 2011. multiplex microsphere protease substrate cleavage. inhibition, % at 10 µM; further: plate controls were buffer without enzyme for full effect and enzyme alone for no effect
Autofluor counter = flagged as autofluorescent in microsphere protease counterscreen; compound autofluorescence counterscreen, microsphere flow cytometry; active compounds read high; fluorescence intensity (concentration not given with the values); AID 624483; 360,000 tested, 3.1% active; in the data active means fluorescence intensity above about 16000; inconclusive means no clear call, values can overlap the other calls
Anthrax LF prot = Bacillus anthracis LF protease inhibitors, primary screen, biochemical, multiplex microsphere, MLPCN library; Lethal factor (Bacillus anthracis), P15917; multiplex microsphere protease cleavage assay; inhibition, % at 10 µM; 360,000 tested, 0.12% active; AID 588501, 2011; further: plate controls were buffer without enzyme for full effect and enzyme alone for no effect
MazEF act = activators of E. coli MazEF toxin-antitoxin RNase, primary screen, biochemical, fluorescence, uHTS. Endoribonuclease toxin MazF (Escherichia coli (strain K12)), P0AE70. FAM/BHQ RNA-DNA oligo cleavage fluorescence, 5 h. activation, % at 20 µM. 350,000 tested, 0.32% active. AID 504720, 2011; in the data active means activation above about 50%
DUSP3 inh = VHR1 phosphatase inhibitors, primary screen, biochemical, absorbance, uHTS; Dual specificity protein phosphatase 3 (Homo sapiens), P51452; recombinant VHR phosphatase, pNPP absorbance; inhibition, % at 13.3 µM; 290,000 tested, 0.52% active; AID 1654, 2009; in the data active means inhibition above about 50%
* marks the source's active call; other numbers are inactive results. In the library only some 4% were active in any assay of this set; here they are far more common. Unless noted, no stated cut-off is given here; in the data, active means inhibition above about 30%; inconclusive means no clear call, values can overlap the other calls; inactive means below that.

For COc1ccc(C)cc1NC(=O)CSc1nnc(-c2ccco2)n1Cc1ccco1 the results were BoNT F protease -4.8, BoNT-A LC inh2 -1.8, Autofluor counter 17132*, Anthrax LF prot 0.2, MazEF act 0.3 and DUSP3 inh 11.3.
`C=COCCNC(=O)C1CC(=O)N(c2ccc(C)cc2)C1` (stereo not given) gave BoNT F protease -7.4, BoNT-A LC inh2 -1.1, Autofluor counter 24393*, Anthrax LF prot -6.0, MazEF act 8.1 and DUSP3 inh 27.8.
Screening COc1ccc(CC(=O)NC(C)c2nnc(SCCOc3ccc(OC)cc3)n2C)cc1 (stereo not given) returned BoNT F protease 1.5, BoNT-A LC inh2 0.2, Autofluor counter 16217*, Anthrax LF prot 4.0, MazEF act 2.0 and DUSP3 inh -14.1.
CN1CCc2c(C#N)c(N3CCCCC3)nc(N3CCOCC3)c2C1 was read as MazEF act -2.6.
Screening COc1ccc(NC(=O)c2ccc(-c3ccc(F)cc3)o2)cc1OC returned BoNT F protease -3.4, BoNT-A LC inh2 -0.5, Autofluor counter 3535, Anthrax LF prot -11.1 and MazEF act 12.9.
O=C(CCN1CCN(c2ccccc2)CC1)c1ccc(Br)cc1 was read as BoNT F protease 10.7, BoNT-A LC inh2 1.1, Autofluor counter 3703, Anthrax LF prot 12.0, MazEF act -5.8 and DUSP3 inh 27.4.
O=C(NCc1ccc(OC(F)(F)F)cc1)c1cccc2c1C(=O)c1ccc(N3CCCC3)cc1S2(=O)=O was read as BoNT F protease 5.5, BoNT-A LC inh2 3.0, Autofluor counter 2925, Anthrax LF prot 3.7 and MazEF act -630.7.
Screening COc1ccc(C2(c3ccc(OC)cc3)NC(=O)N(CC(=O)Nc3cc(C)ccc3OC)C2=O)cc1 returned BoNT F protease 4.8, BoNT-A LC inh2 -0.1, Autofluor counter 5996, Anthrax LF prot -0.1, MazEF act -1.0 and DUSP3 inh 56.9*.
`Clc1ccc(-n2nnnc2-c2ccccc2)cc1` gave BoNT F protease -8.1, BoNT-A LC inh2 inconclusive, Autofluor counter 17854*, Anthrax LF prot 1.5, MazEF act 8.2 and DUSP3 inh 4.4.
`CCn1c(Cc2ccccc2)nnc1SCC(=O)Nc1ccc2c(c1)OCCO2` gave BoNT F protease 18.8, BoNT-A LC inh2 inconclusive, Autofluor counter 17692*, Anthrax LF prot -15.6, MazEF act 6.3 and DUSP3 inh -16.7.
For Cc1ccc(-c2noc(CCCN3C(=O)c4ccccc4C3=O)n2)cc1 the results were BoNT F protease -5.8, BoNT-A LC inh2 1.8, Autofluor counter inconclusive, Anthrax LF prot -3.9, MazEF act -21.6 and DUSP3 inh 10.3.
`Cc1cc(C=O)c(C)n1C1CCCCC1` gave BoNT F protease -2.9, BoNT-A LC inh2 -0.6, Autofluor counter 2946, Anthrax LF prot -1.0, MazEF act 3.5 and DUSP3 inh -12.0.
Screening CC(=O)NC1c2ccccc2C(=O)N1Cc1ccccc1 (stereo not given) returned BoNT F protease 4.7, BoNT-A LC inh2 -2.4, Autofluor counter 3743, Anthrax LF prot -0.4, MazEF act 4.8 and DUSP3 inh 33.6.
Screening O=C(Nc1nnc(Cc2ccccc2)s1)Nc1ccccc1F returned BoNT F protease -24.8, BoNT-A LC inh2 2.8, Autofluor counter 4181, Anthrax LF prot 22.9, MazEF act 1.5 and DUSP3 inh 9.2.
For CC(=O)c1ccc(N2C(=O)C3C4C=CC(CC4)C3C2=O)cc1 (stereo not given) the results were BoNT F protease -5.0, BoNT-A LC inh2 0.2, Autofluor counter 3986, Anthrax LF prot 3.4, MazEF act 8.0 and DUSP3 inh 5.8.
O=C(NCc1cccs1)c1cc(-c2cccs2)on1 was read as BoNT F protease 6.1, BoNT-A LC inh2 4.5, Autofluor counter 22229*, Anthrax LF prot -0.9, MazEF act 1.6 and DUSP3 inh 0.1.
`CC(NC(=O)CCC(=O)NC(C)c1ccccc1)c1ccccc1` (stereo not given) gave BoNT F protease -12.1, BoNT-A LC inh2 -0.7, Autofluor counter 3204, Anthrax LF prot 3.5, MazEF act -1.1 and DUSP3 inh 4.9.
For O=C(NCCNC1CCCCC1)c1ccco1 the results were BoNT F protease -4.4, BoNT-A LC inh2 -0.4, Autofluor counter 3614, Anthrax LF prot 0.7, MazEF act 3.7 and DUSP3 inh 25.9.
COc1ccc(NC(=O)c2[nH]c(C)c(C(C)=O)c2C)cc1 was read as BoNT F protease -3.8, BoNT-A LC inh2 -2.0, Autofluor counter 4240, Anthrax LF prot -3.1, MazEF act 0.9 and DUSP3 inh 20.2.
For Cc1cc(C)c2cc3c(N)c(C(=O)Nc4c(C)[nH]c(=O)[nH]c4=O)sc3nc2c1 the results were BoNT F protease 7.6, BoNT-A LC inh2 5.4, Autofluor counter 10076, Anthrax LF prot 0.8, MazEF act 155.5* and DUSP3 inh -1.6.
`CC(=O)Nc1cccc(NC(=O)CSc2nnc3ccc(-c4cccnc4)nn23)c1` gave BoNT F protease 1.8, BoNT-A LC inh2 2.2, Autofluor counter 3906, Anthrax LF prot -6.7 and MazEF act 8.4.
`COc1ccc(CCNc2ncnc3c2oc2ccccc23)cc1OC` gave BoNT F protease -4.2, BoNT-A LC inh2 -1.8, Autofluor counter 8189, Anthrax LF prot -6.6, MazEF act 5.4 and DUSP3 inh 23.2.
Screening Cc1ccc(C(=O)n2cc(CCN3CCS(=O)(=O)CC3)c3ccccc32)cc1 returned BoNT F protease 0.9, BoNT-A LC inh2 0.5, Autofluor counter 16475*, Anthrax LF prot -3.3, MazEF act -0.6 and DUSP3 inh 28.7.
For CCCCCCOc1ccc(CN2CCN(C)CC2)cc1 the results were BoNT F protease -4.0, BoNT-A LC inh2 inconclusive, Autofluor counter 24568*, Anthrax LF prot -2.0, MazEF act 8.5 and DUSP3 inh -5.1.
Screening Nc1ccc(S(=O)(=O)NCC(=O)OCCOc2ccccc2)cc1[N+](=O)[O-] returned BoNT F protease 2.4, BoNT-A LC inh2 0.4, Autofluor counter 5440, Anthrax LF prot 0.5 and MazEF act -1.1.
`CCOC(=O)c1[nH]c(C)c(C(=O)N2CCN(c3ccc(OC)cc3)CC2)c1C` gave BoNT F protease -1.2, BoNT-A LC inh2 0.5, Autofluor counter 2178, Anthrax LF prot -1.8, MazEF act -5.8 and DUSP3 inh -8.7.
Screening COC(=O)c1ccc(/C=C/C(=O)c2ccc(OC)cc2)cc1 returned BoNT F protease 0.9, BoNT-A LC inh2 0.4, Autofluor counter 22281*, Anthrax LF prot -0.2, MazEF act -2.6 and DUSP3 inh 23.7.
